Screening data deposited in PubChem by National Center for Advancing Translational Sciences (NCATS).
Hits are enriched below; roughly 0.54% of the tested compounds scored in any of these assays.
TRPML1 inh: inhibitors of human TRPML1 channel. Q9GZU1. TRPML1-inducible cells, Ca2+ dye fluorescence, FDSS; active compounds read low; inhibition of EC80 agonist-evoked calcium signal. activity change, negative = inhibition, % (test concentration not listed). 390,000 tested, 0.02% active. AID 624415; in the data active means activity change below about -50%; inconclusive means between about -30% and that limit;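 further: stimulus is agonist 54-4 at its EC80 concentration; on the % scale 0 is the no-effect control and ±100 the full control effect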
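Calcium fluorescence in TRPML1-DL cells induced overnight with Tet: a 110 s read after compound pin addition, then a 110 s antagonist read after challenge with 54-4 at 4 uM final (EC80).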
Vif-APOBEC3F blk: inhibitors of Vif-A3F interaction; HeLa A3F-eYFP + Vif (tagged APOBEC3F with the HIV-1 protein that degrades it), YFP fluorescence increase; Potency, µM (highest dose often 46.1 µM), inactives show top-dose activity, negative = active; 390,000 tested, 0.2% active; further: potency means the concentration at half of the fitted maximal effect; % of control where 0% means no effect; nearly all actives have a fitted effect of over 65% in size
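HeLa cells stably expressing Vif plus C-terminally eYFP-tagged A3F were seeded, incubated overnight at 37 deg C, dosed with compound, incubated overnight again at 37 deg C. Yellow fluorescence (Ex 488/Em 500-530) reported blocked Vif-mediated A3F-eYFP degradation.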
Vif-APOBEC3G blk: blocks the Vif interaction with human APOBEC3G; Q9HC16; HeLa A3G-eYFP + Vif (tagged APOBEC3G with the HIV-1 protein that degrades it), YFP fluorescence, overnight; Potency, µM (titrated, usually from 46.1 µM), for the others: top-dose activity, negative = active, hits mostly inhibitors; 410,000 tested, 0.076% active; further: potency means the concentration at half of the fitted maximal effect; on the % scale 0 is the no-effect control and ±100 the full control effect; nearly all actives have a fitted effect of over 60% in size
Target sequence (Q9HC16 whole entry, looked up): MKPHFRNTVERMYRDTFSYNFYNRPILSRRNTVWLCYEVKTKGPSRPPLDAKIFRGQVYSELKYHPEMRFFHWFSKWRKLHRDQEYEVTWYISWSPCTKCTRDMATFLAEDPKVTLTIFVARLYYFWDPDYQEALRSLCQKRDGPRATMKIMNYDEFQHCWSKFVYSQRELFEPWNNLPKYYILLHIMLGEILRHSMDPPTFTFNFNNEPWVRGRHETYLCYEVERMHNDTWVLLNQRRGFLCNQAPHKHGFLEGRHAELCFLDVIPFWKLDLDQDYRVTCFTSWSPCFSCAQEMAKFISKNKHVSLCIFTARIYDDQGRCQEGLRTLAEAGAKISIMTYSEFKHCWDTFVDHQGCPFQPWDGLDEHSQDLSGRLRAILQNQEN
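HeLa cells stably expressing Vif and C-terminally eYFP-tagged A3G, seeded overnight at 37 deg C, then exposed to compound by pintool overnight at 37 deg C. Rise in yellow fluorescence (Ex 488/Em 500-530, Acumen) marks blocked Vif-driven A3G degradation.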
AT treatment: potential ataxia-telangiectasia treatment | F2112 A-T fibroblasts, KAP-1 phosphorylation AlphaLISA; neocarzinostatin DNA damage 30 min before lysis | Potency, µM (doses to about 57.5 µM), for the others: at the top dose activation, hits mostly activators | 320,000 tested, 0.19% active | AID 485349; further: potency means the concentration at half of the fitted maximal effect; % of control where 0% means no effect; nearly all actives have a fitted effect of over 45% in size
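ATM-like activity read as KAP-1 phosphorylation via AlphaLISA donor/acceptor antibody pairs after lysis and 6 hr at 25C. Cells were ATM-null patient fibroblasts (F2112, hTERT), dosed 60 min, then exposed to the DSB inducer NCS for 30 min.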
TRPML1 ag: human mucolipin-1 channel agonism; AID 624414; activation, % (no concentration beside the values); TRPML1-expressing cells, Ca2+ dye fluorescence, FDSS; 410,000 tested, 0.12% active; Q9GZU1; in the data active means activation above about 50%; inconclusive means mostly about 30% to 49%; further: 0% is about no effect
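TRPML1-DL cells, Tet-induced overnight (~16 h, 37 degrees C), loaded 45-90 min at room temperature with Ca8 no-wash calcium dye plus quencher. FDSS fluorescence: 10 s baseline, compound pin-transfer, 110 s agonist read, then EC80 54-4 (4uM final) and 110 s antagonist read.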
An asterisk follows results filed as active. Unless noted, the call rests on the fitted dose curve; in most records, active means well fitted curve in the direction sought with a large enough effect; inconclusive means small, poorly fitted or top-dose-only effect, or another doubt; inactive means no such curve, though single readings can be large; an effect the other way counts as inactive or inconclusive.

How did CCn1c(=N)n(CC(=O)c2ccc(OC)cc2)c2ccccc21 do in these assays?
TRPML1 inh: 26; Vif-APOBEC3F blk: 1%; Vif-APOBEC3G blk: -3%; AT treatment: 0%; TRPML1 ag: 0

What do the screens show for `CCOC(=O)/C=c1\s/c(=C\c2c(OC)ccc3ccccc23)c(=O)n1CC(=O)NCC1CCCO1` (configuration not stated)?
TRPML1 inh: -9; Vif-APOBEC3F blk: 25µM*; Vif-APOBEC3G blk: 10µM*; AT treatment: -5%; TRPML1 ag: 0

How did Cc1cccc(NC2=C(NCCO)C(=O)c3ccccc3C2=O)c1 do in these assays?
TRPML1 inh: 6; Vif-APOBEC3F blk: -9%; Vif-APOBEC3G blk: -3%; AT treatment: -14%; TRPML1 ag: 2

Results for CSc1ncnc2c1ncn2CCCNc1ccc(C)c(C)c1 ?
TRPML1 inh: 22; Vif-APOBEC3F blk: -3%; Vif-APOBEC3G blk: 1%; TRPML1 ag: 0

Results for CCOC(=O)/C=c1/s/c(=C/c2ccc3cc(OC)ccc3c2)c(=O)n1CC(=O)NCC1CCCO1 (configuration not stated) ?
TRPML1 inh: -10; Vif-APOBEC3F blk: 7.1µM*; Vif-APOBEC3G blk: 0%; TRPML1 ag: 1

What do the screens show for `NC(=O)c1ccc2nc(NC(=O)c3ccc(N)cc3)sc2c1`?
TRPML1 inh: -14; Vif-APOBEC3F blk: 4%; Vif-APOBEC3G blk: -3%; AT treatment: 35µM*; TRPML1 ag: -1

What do the screens show for `N#C/C(=C\c1coc2ccccc2c1=O)C(N)=S`?
TRPML1 inh: -14; Vif-APOBEC3F blk: 6%; Vif-APOBEC3G blk: -7%; AT treatment: -9%; TRPML1 ag: -1

How did CCCCCn1c(NC(=O)c2ccco2)c(S(=O)(=O)c2ccc(C)cc2)c2nc3ccccc3nc21 do in these assays?
TRPML1 inh: 8; Vif-APOBEC3F blk: -2%; Vif-APOBEC3G blk: -1%; AT treatment: 8%; TRPML1 ag: 2

How did Cc1ccc(S(=O)(=O)Nc2nc3ccccc3nc2N2CCN(c3ccccc3F)CC2)cc1 do in these assays?
TRPML1 inh: 10; Vif-APOBEC3F blk: -13%; Vif-APOBEC3G blk: -1%; AT treatment: 4%; TRPML1 ag: 0

What do the screens show for `COc1ccc(OC)c(NC(=O)c2cc(-c3cc(C)cc(C)c3O)n[nH]2)c1`?
TRPML1 inh: 1; Vif-APOBEC3F blk: 11µM*; Vif-APOBEC3G blk: 0%; AT treatment: -4%; TRPML1 ag: -1

What do the screens show for `CCCc1cc(C(=O)Nc2cccc(Cl)c2C)no1`?
TRPML1 inh: 12; Vif-APOBEC3F blk: 5%; Vif-APOBEC3G blk: -7%; AT treatment: 5%; TRPML1 ag: -1

Results for CC1=CC(C)(C)n2c(O)c(N=N)c3c(C)ccc1c32 ?
TRPML1 inh: 4; Vif-APOBEC3F blk: inconclusive; Vif-APOBEC3G blk: -9%; AT treatment: 32µM*; TRPML1 ag: 1

Results for CC(C)CC(=NNC(=O)c1ccncc1)c1cc(Cl)ccc1O ?
TRPML1 inh: 7; Vif-APOBEC3F blk: inconclusive; Vif-APOBEC3G blk: inconclusive; TRPML1 ag: 71*

What do the screens show for `COc1cccc(CN(Cc2ccco2)C(c2ccc(F)cc2)c2nnnn2C(C)(C)C)c1` (configuration not stated)?
TRPML1 inh: -4; Vif-APOBEC3F blk: 0%; Vif-APOBEC3G blk: -1%; AT treatment: 20%; TRPML1 ag: 106*

Results for CNc1ccc(/C=C2\C=Cc3ccccc32)cc1OC ?
Vif-APOBEC3G blk: -21%; TRPML1 ag: 1

What do the screens show for `CC(=O)c1sc2nc(C)c3c(c2c1N)CCCC3`?
TRPML1 inh: -7; Vif-APOBEC3F blk: 4%; Vif-APOBEC3G blk: 0%; AT treatment: 35µM*; TRPML1 ag: 1

How did CN1/C(=C\C=C(/C#N)C(=O)Nc2ccc(Cl)cc2)C(C)(C)c2ccccc21 do in these assays?
TRPML1 inh: -2; Vif-APOBEC3F blk: inconclusive; Vif-APOBEC3G blk: 7.1µM*; AT treatment: 3%; TRPML1 ag: 24

Results for CN1C(=O)N(C)c2ccc(C=O)c3cccc1c23 ?
TRPML1 inh: -2; Vif-APOBEC3F blk: 11µM*; Vif-APOBEC3G blk: 0%; AT treatment: -3%; TRPML1 ag: 0

What do the screens show for `O=C(NCc1cccs1)C1CCN(C(=O)N2CCOc3ccccc32)CC1`?
TRPML1 inh: 7; Vif-APOBEC3F blk: 0%; Vif-APOBEC3G blk: 4%; TRPML1 ag: 0

How did CCC(C)NC(=O)C1=CCN(S(=O)(=O)c2ccc(C)cc2)CC1 (configuration not stated) do in these assays?
TRPML1 inh: -54*; Vif-APOBEC3F blk: -5%; Vif-APOBEC3G blk: -1%; AT treatment: 0%; TRPML1 ag: 0

How did O=S(=O)(/C(=C/c1ccc(C(F)(F)F)cc1)c1nc2ccccc2[nH]1)c1ccccc1 do in these assays?
TRPML1 inh: 29; Vif-APOBEC3F blk: -1%; Vif-APOBEC3G blk: -22%; AT treatment: 32µM*; TRPML1 ag: 0

What do the screens show for `COc1cc(OC)c(OC)cc1/C=C1\CC(C)C/C(=C\c2cc(OC)c(OC)cc2OC)C1=O` (configuration not stated)?
TRPML1 inh: 9; Vif-APOBEC3F blk: 22µM*; Vif-APOBEC3G blk: inconclusive; AT treatment: -3%; TRPML1 ag: 4

How did Oc1cc2cc(-c3csc(-c4ccc(F)cc4)n3)cc3c2n1CCC3 do in these assays?
Vif-APOBEC3G blk: 1%; TRPML1 ag: -1

What do the screens show for `CC(C)(C)c1ccccc1OCC(=O)NCCC(=O)O`?
TRPML1 inh: 18; Vif-APOBEC3F blk: -4%; Vif-APOBEC3G blk: 1%; TRPML1 ag: -1

What do the screens show for `CC(C)c1ccc(-c2cc(C(=O)N3CCOCC3)c3cc(Br)ccc3n2)cc1`?
TRPML1 inh: -6; Vif-APOBEC3F blk: -8%; Vif-APOBEC3G blk: 0%; AT treatment: 4.5µM*; TRPML1 ag: 1

Results for Cc1ccc(OCCNC(=O)CNC(=O)Cc2cccc3ccccc23)cc1 ?
Vif-APOBEC3G blk: -1%; TRPML1 ag: -1

What do the screens show for `c1ccc2c(c1)ccc1ccccc12`?
TRPML1 inh: 7; Vif-APOBEC3F blk: -19%; Vif-APOBEC3G blk: 0%; AT treatment: 2%; TRPML1 ag: 1

How did Cc1ccc(NC(=O)NCCc2c(C)nn(C)c2C)c(Cl)c1 do in these assays?
TRPML1 inh: -7; Vif-APOBEC3F blk: -4%; Vif-APOBEC3G blk: 0%; TRPML1 ag: -1

What do the screens show for `CC(C)(C)n1nnnc1C(c1cccnc1)N(Cc1ccccc1)Cc1ccco1` (configuration not stated)?
TRPML1 inh: 28; Vif-APOBEC3F blk: inconclusive; Vif-APOBEC3G blk: -6%; AT treatment: 1%; TRPML1 ag: 2

Results for CC(C)Cn1c(O)c(/C=C2\C=NN=C2c2ccccc2)sc1=S ?
TRPML1 inh: -8; Vif-APOBEC3F blk: 6%; Vif-APOBEC3G blk: -7%; AT treatment: 32µM*; TRPML1 ag: 0

How did Cc1cccc(N2C(=O)c3cccc4c(N)ccc(c34)C2=O)c1 do in these assays?
TRPML1 inh: -10; Vif-APOBEC3F blk: inconclusive; Vif-APOBEC3G blk: 15%; AT treatment: 34%; TRPML1 ag: 104*

What do the screens show for `CC(=O)/C=C/c1ccc2c(c1)S(=O)(=O)N(C1CCCC1)[C@H]2CC(C)=O`?
Vif-APOBEC3G blk: inconclusive; TRPML1 ag: 0
